Source: PubChem BioAssay (several laboratories)
Rtt109 Vps75 = inhibitors of Candida albicans Rtt109/Vps75 histone acetyltransferase; AID 540336; Q5AAJ8; inhibition, % at 34.9 µM; purified Rtt109/Vps75, ThioGlo CoA-SH fluorescence, 4 h; 330,000 tested, 0.16% active;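 active = inhibition of at least 50% in every replicate; inconclusive = best replicate reaches 50% inhibition but some replicates fall short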
V-ATPase pHluor = yeast V-ATPase proton transport regulation by pHLuorin. S. cerevisiae, pHLuorin cytosolic pH fluorescence. response, % at 10 µM. 350,000 tested, 0.37% active. AID 504577; in the data active = response mostly above about 7.3%, no sharp cut-off; inactive = mostly below about 5.4%; note: actives read high
beta cell repl = induces beta-cell replication in MIN6 cells. 330,000 tested, 0.29% active. AID 2380. MIN6 cells proliferation, ATPlite luminescence, 48 h; cells starved in 0.2% serum; 100% = growth in 10% serum. proliferation, % at 10 µM;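 active = compounds whose signal lies at least 3.5 SD above the mean of all wells on their plate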
DAGLB inhibitor = diacylglycerol lipase beta (human) inhibition; 340,000 tested, 0.059% active; inhibition, % at 5.17 µM; HEK293T DAGLB membrane lysate, EnzChek fluorogenic substrate; Q8NCG7; in the data active = inhibition above about 34%
Target sequence (Q8NCG7 whole entry, looked up): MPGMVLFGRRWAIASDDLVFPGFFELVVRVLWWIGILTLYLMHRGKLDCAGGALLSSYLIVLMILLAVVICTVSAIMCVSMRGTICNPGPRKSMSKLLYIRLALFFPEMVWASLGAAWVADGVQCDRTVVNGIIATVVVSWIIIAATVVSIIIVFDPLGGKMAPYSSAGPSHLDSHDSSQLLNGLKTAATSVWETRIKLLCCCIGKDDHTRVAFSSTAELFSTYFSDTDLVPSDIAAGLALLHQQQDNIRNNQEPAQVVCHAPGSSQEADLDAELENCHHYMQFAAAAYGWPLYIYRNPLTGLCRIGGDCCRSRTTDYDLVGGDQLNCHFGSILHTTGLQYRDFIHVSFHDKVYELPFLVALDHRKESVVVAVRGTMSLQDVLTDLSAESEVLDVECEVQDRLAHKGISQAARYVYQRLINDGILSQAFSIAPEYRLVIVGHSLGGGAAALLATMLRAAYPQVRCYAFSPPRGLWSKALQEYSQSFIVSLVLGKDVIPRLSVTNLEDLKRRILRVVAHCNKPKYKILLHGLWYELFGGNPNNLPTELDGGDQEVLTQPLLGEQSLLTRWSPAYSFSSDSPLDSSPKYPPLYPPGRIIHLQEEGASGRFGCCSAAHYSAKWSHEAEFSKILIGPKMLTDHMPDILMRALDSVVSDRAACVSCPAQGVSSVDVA
HDAC3 inh = human HDAC3 inhibition; recombinant HDAC3, fluorogenic peptide/trypsin coupled, fluorescence; 320,000 tested, 0.15% active; AID 2718; O15379; inhibition, % at 8.3 µM; in the data active = inhibition above about 26%, passing the limit was not always enough; inconclusive = no clear call, values can overlap the other calls
Large screens that a line does not name were inactive. Hits are enriched below; roughly 0.96% of the tested compounds scored in any of these assays.

O=C(/C=C/c1cn(CC(O)CN2CCCCC2)c2ccccc12)c1ccccc1 (stereo not given)	Rtt109 Vps75 53.0 (no result: beta cell repl, HDAC3 inh)
CCCC(=O)Nc1ccc(S(=O)(=O)N2CCC(c3nc4ccccc4[nH]3)CC2)cc1	V-ATPase pHluor 20
S=c1[nH]nc(-c2cccnc2)n1C1CCCCC1	none
CN(C)c1ccc(C(=O)n2nnc3ccccc32)cc1	HDAC3 inh 91
CCN1CCN(C(=O)C2COc3ccccc3O2)CC1 (stereo not given)	none
CCCCc1nc2cc(C(=O)N(C)CCc3cn[nH]c3)ccc2o1	V-ATPase pHluor 15
COc1ccc(CNC(=O)COC(=O)c2ccc(S(=O)(=O)NCc3ccco3)cc2)cc1	none
COC(=O)CSc1nc(-c2cccs2)ccc1C#N	none
CC(=O)N(c1ccc2oc(=O)sc2c1)S(=O)(=O)c1ccccc1	Rtt109 Vps75 67
O=C(Nc1cccc(Cl)c1)c1cnccn1	none
COc1cccc(NS(=O)(=O)NC(=O)c2c(C)[nH]c3ccccc23)c1	none
CC1CCCCC1N(C)C1CCN(C(=O)CNC(=O)/C=C/c2cccc(Cl)c2)CC1 (stereo not given)	Rtt109 Vps75 51
CCCc1cc(=O)oc2cc(OCC(=O)N(C)C)c(Cl)cc12	V-ATPase pHluor 26
COCCn1c(C)cc(C(=O)Cn2nc(C(=O)O)c3ccccc3c2=O)c1C	none
C[C@H](CO)N1C[C@H](C)[C@@H](CN(C)S(=O)(=O)c2ccccc2)Oc2ccc(NC(=O)Nc3ccccc3)cc2C1=O	none
O=C(O)C1CCc2sc3[nH]c(=S)n(-c4ccccc4)c(=O)c3c21 (stereo not given)	Rtt109 Vps75 105
Cc1cc(C)c(C#N)c(SCc2ccccc2F)n1	V-ATPase pHluor 14
CC1Cc2nc(SCC(=O)NCC3CCCO3)n(Cc3ccccc3)c(=O)c2S1 (stereo not given)	none
Cc1cc(C)c(S(=O)(=O)N2CCC3(CC2)OCCN3S(=O)(=O)c2cccs2)c(C)c1	none (no result: HDAC3 inh)
CCCC(=O)N(c1ccc2oc(=O)sc2c1)S(=O)(=O)c1cccs1	Rtt109 Vps75 124
COCCNCC(=O)Nc1ccc(C)c(S(=O)(=O)N2CCCCC2)c1	none
Cc1cc2ccccn2c1C(=O)c1ccc([N+](=O)[O-])o1	V-ATPase pHluor 11
N/C(=N\OC(=O)COc1ccc(Br)cc1Cl)c1ccccn1	V-ATPase pHluor 22
Cc1ccc(S(=O)(=O)Nc2ccc(C(OC(=O)c3ccccc3[N+](=O)[O-])(C(F)(F)F)C(F)(F)F)cc2)cc1	HDAC3 inh 31
COc1ccc2[nH]c(=O)c(CN(Cc3nnnn3Cc3ccccc3)CC3CCCO3)cc2c1 (stereo not given)	Rtt109 Vps75 53.0
C#CCOC(=O)c1ccccc1C(=O)n1nnc2ccccc21	HDAC3 inh 94
C=CCC[C@H](Cc1ccc(F)cc1)C(=O)OC[C@H](Cc1c[nH]c2ccccc12)NC(=O)[C@@H](CC=C)CC(=O)N(CCO)Cc1ccccc1	none
Cc1c(Cl)cccc1-n1cnc(=O)c2ccccc21	V-ATPase pHluor 13.0
CN(C)c1ccc(C2CC(=O)C=C(Nc3ccccc3N)C2)cc1 (stereo not given)	none (no result: Rtt109 Vps75, DAGLB inhibitor)
Cc1ccc(-c2ccc(CCC(=O)O)n2-c2ccc(O)cc2)cc1	none
CNC(=O)c1ncoc1-c1ccc(Cl)cc1	none
CC(NCC(O)COC1CCC(C(C)(C)C)CC1)c1ccccc1 (stereo not given)	Rtt109 Vps75 60.0
CCOC(=O)COn1c(=O)c(C)[n+]([O-])c2ccccc21	none
CC(C)(C)NC(=O)c1ccc2nsnc2c1	beta cell repl 0.0
CCOc1ccc(N2C(=O)CC(Sc3ccccc3C(=O)O)C2=O)c([N+](=O)[O-])c1 (stereo not given)	Rtt109 Vps75 65
CC(=O)NC(CC(=O)Nc1nc(-c2ccc(N(C)S(C)(=O)=O)cc2)cs1)c1ccccc1 (stereo not given)	none
COc1ccc(C(C(=O)NC2CCCC2)N(Cc2ccccc2)C(=O)c2snc(C(N)=O)c2N)cc1OC (stereo not given)	none
O=C(Nc1ccc2c(c1)CCCN2C(=O)c1cccs1)c1ccccc1	none
COc1ccccc1-c1nnc(NC(=O)C(C)C)s1	V-ATPase pHluor 8.0
CCCCCCSc1ccc([C@@H]2[C@@H]3C(=O)N(C)C(=O)[C@@H]3[C@]3(C(=O)OC)CCCCN23)cc1OC	HDAC3 inh 36
Cc1ccc(C(=O)n2nnc3ccccc32)cc1	HDAC3 inh 97 (no result: Rtt109 Vps75, V-ATPase pHluor, DAGLB inhibitor)
CC(C)(C)CC(C)(C)c1ccc(OCCOCC[N+](C)(C)Cc2ccccc2)cc1	Rtt109 Vps75 inconclusive, HDAC3 inh 39.9
C=CC[C@@H](CC(=O)N(CCO)Cc1ccccc1)C(=O)N[C@H](C)COC(=O)[C@@H](CC=C)Cc1ccc(F)cc1	none
O=C(CCCCCNC(=S)Nc1ccccc1)C[N+](=O)[O-]	HDAC3 inh 29 (no result: Rtt109 Vps75)
Cc1cc(NC(=O)C(C)SCC(=O)Nc2ccccc2N2CCCC2)no1 (stereo not given)	none
Cc1cc(NC(=O)CCCn2nc([N+](=O)[O-])c(Cl)c2C)no1	Rtt109 Vps75 51.6 (no result: HDAC3 inh)
O=C(N/N=C/c1ccc(OC(F)F)cc1OC(F)F)NC1CCCCC1	HDAC3 inh 29.2
CCCCCN=C(N)N/N=C/c1c[nH]c2ccc(OC)cc12	Rtt109 Vps75 77.6
COc1ccc(S(=O)(=O)N(C(=O)C(C)C)c2ccc3oc(=O)sc3c2)cc1	none
CN(CC(=O)Nc1ccc(Cl)cc1)C(=O)c1cccc(S(=O)(=O)NCc2ccccc2)c1	Rtt109 Vps75 60.2
COC(=O)c1cccc(-n2sc3ccccc3c2=O)c1	Rtt109 Vps75 130, HDAC3 inh 67
CC1CCc2c(sc3ncn(CCO)c(=O)c23)C1 (stereo not given)	none
CS(=O)(=O)N1Cc2ccccc2CC1C(=O)OCC(=O)NCc1ccccc1 (stereo not given)	none
COc1ccc(OC)c(Nc2nc(=O)c3cccnc3s2)c1	Rtt109 Vps75 112.3 (no result: beta cell repl, HDAC3 inh)
CCC(Oc1ccccc1)C(=O)NCCOC (stereo not given)	none
Cc1cc(O)c(NC(=O)c2cc([N+](=O)[O-])ccc2Cl)cc1C	none
C=CC[C@@H](CC(=O)N[C@@H](CO)Cc1ccccc1)C(=O)N[C@@H](COC(=O)[C@H](CC=C)CC(=O)OC(C)(C)C)Cc1c[nH]c2ccccc12	HDAC3 inh 39.4
CCOC(=O)Cc1nnc(NC(=O)CSc2nnc3c(n2)[nH]c2ccccc23)s1	HDAC3 inh 65
CCCCCCSc1cc(-c2nc3ccc(C)cn3c2NCCCC)ccc1OC	none
